Here are results for 16 compounds from PubChem BioAssay (NCI).

Among the test systems are EKVX NSCLC; SN12C renal; UO-31 renal; TK-10 renal; ACHN renal; CAKI-1 renal; A498 renal; CCRF-CEM leukemia; MOLT-4 leukemia.
Experiment in all cases: NCI-60 one-dose screen, 48 h (100 = growth as untreated, 0 = no growth, -100 = all killed)
Details in all cases: 10 µM unless noted

SMILES strings stand for the structures. Compounds without any hit were thinned out: in the full panel of roughly 83,000, 20% have a hit.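 Values shown are percent growth following 48 h exposure of cells in 96-well plates to a single concentration of compound; below 10 was considered active.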 A number with no mark means an inactive call. Activity calls are given as the source filed them.

Take `Cc1nn(-c2ccccc2)c2nc3c(nc12)C(=O)CCC3`: the growth was 93.8% in the assay on EKVX NSCLC; 90.1% in the assay with SN12C renal; 66.4% with UO-31 renal; 104% with TK-10 renal; 95.5% with ACHN renal; 101% in the assay with CAKI-1 renal.

As to `Cc1c(C(N)=O)sc2c1c(=O)n(Cc1ccccc1)c1nnc(S(=O)(=O)CC(=O)Nc3ccc(Cl)cc3)n21`, the growth in the assay on EKVX NSCLC was 43.6%; in the assay on SN12C renal it was 56%; in the assay on UO-31 renal, 87%; in the assay with TK-10 renal, 18%; with ACHN renal it was 10.1%; in the assay on CAKI-1 renal, 68.2%. In addition, the growth with A498 renal was 22.6%.

As to `COc1ccc(C(=O)/C=C/c2c(Cl)nc3c(c(C)nn3-c3ccccc3)c2-c2ccc(Br)cc2)cc1`, the growth in the assay on EKVX NSCLC is 109%; in the assay on SN12C renal, 99.4%; in the assay with UO-31 renal, 88.1%; in the assay on TK-10 renal, 106%; with ACHN renal, 101%; in the assay on CAKI-1 renal, 100%. Moreover, the growth in the assay on A498 renal is 112%.

For `Cc1nn(-c2ccc(Cl)cc2)c2nc3c(nc12)c(=O)oc1ccccc13`, the growth with EKVX NSCLC was 108%; in the assay with SN12C renal it was 101%; with UO-31 renal, 101%; in the assay with TK-10 renal it was 107%; in the assay with ACHN renal, 99.8%; in the assay on CAKI-1 renal it was 98.3%. The growth in the assay with A498 renal was 95%.

In the case of `Cc1nn(-c2ccc(Cl)cc2)c2nc3c(nc12)C(=O)C(=O)c1ccccc1-3`, the growth was 64% in the assay on EKVX NSCLC; 78.7% in the assay with SN12C renal; 59.8% in the assay with UO-31 renal; 144% with TK-10 renal; 81.2% in the assay with ACHN renal; 69.8% with CAKI-1 renal. In the assay on A498 renal, the growth is 59.4%.

With `O=C1Cc2cc(CCN3CCN(CCOCCO)CC3)c(Cl)cc2N1Cc1ccc(-c2ccccc2-c2nn[nH]n2)cc1`, the growth with EKVX NSCLC was 47.4%; in the assay on SN12C renal, 86.1%; in the assay on UO-31 renal it was 79.5%; in the assay with TK-10 renal, 111%; in the assay on ACHN renal, 84.1%; in the assay on CAKI-1 renal, 61%. In addition, in the assay with A498 renal, the growth was 59.9%.

With `Cn1cc(-c2csc(-c3cn(C)c4ncccc34)n2)c2cccnc21`, the growth with EKVX NSCLC was 86.6%; in the assay on SN12C renal, 93.1%; with UO-31 renal it was 91.9%; in the assay with TK-10 renal it was 92.2%; in the assay with ACHN renal, 99.7%; with CAKI-1 renal, 83.3%. Besides, the growth in the assay on A498 renal is 76.1%; in the assay on CCRF-CEM leukemia it was 87.3%; with MOLT-4 leukemia, 95.7%.

Take `Cc1nn(-c2ccc(Br)cc2)c2nc3c(nc12)C(=O)C(=O)c1ccccc1-3`: the growth is 80% in the assay on EKVX NSCLC; 95.5% in the assay with SN12C renal; 63.7% in the assay with UO-31 renal; 140% in the assay with TK-10 renal; 93.1% in the assay with ACHN renal; 94.9% with CAKI-1 renal. The growth with A498 renal is 106%.

For the compound `CN1C(=O)C(=Cc2cn(Cc3ccccc3)c3ccc(Br)cc23)C(=O)N(C)C1=O`, the growth in the assay on EKVX NSCLC was 108%; in the assay on SN12C renal, 96.6%; in the assay on UO-31 renal, 90.1%; in the assay with TK-10 renal it was 58.3%; with ACHN renal, 96.3%; in the assay with CAKI-1 renal, 97.1%. In addition, the growth in the assay on A498 renal is -91.3% (active); with CCRF-CEM leukemia, 101%; in the assay with MOLT-4 leukemia, 87.6%.

As to `Cc1c(N(C)CS(=O)(=O)O)c(=O)n(-c2ccccc2)n1C`, the growth with EKVX NSCLC is 93.1%; with SN12C renal, 93.9%; in the assay with UO-31 renal it was 79.9%; in the assay with TK-10 renal, 108%; in the assay on ACHN renal, 101%; in the assay on CAKI-1 renal, 98.8%. Further, the growth with A498 renal is 109%; in the assay with CCRF-CEM leukemia, 96.9%; with MOLT-4 leukemia, 83%.

`CO[C@H]1CC(O[C@@H]2/C(C)=C/C[C@@H]3C[C@@H](C[C@]4(CC[C@H](C)[C@@H](C5CCCCC5)O4)O3)OC(=O)[C@@H]3C=C(C)/C(=N/O)[C@H]4OC/C(=C\C=C\[C@@H]2C)[C@]43O)O[C@@H](C)C1O` (stereo partly specified): the growth was -85.9% (active) with EKVX NSCLC; -82.4% (active) in the assay on SN12C renal; -90.5% (active) in the assay with UO-31 renal; -90.4% (active) in the assay with TK-10 renal; -94.4% (active) with ACHN renal; -73.8% (active) with CAKI-1 renal. Further, the growth was -96.2% (active) with A498 renal and -47.9% (active) with CCRF-CEM leukemia.

In the case of `COC(=O)[C@]1(CCSC)N[C@H](c2cn(-c3ccccc3)nc2C)[C@@H]2C(=O)N(c3ccccc3)C(=O)[C@@H]21`, the growth in the assay with EKVX NSCLC was 107%; in the assay with SN12C renal, 103%; with UO-31 renal, 90.9%; in the assay on TK-10 renal, 118%; in the assay on ACHN renal, 113%; in the assay on CAKI-1 renal, 101%. For the same compound, in the assay with A498 renal, the growth is 93%.

As for `Oc1ccccc1/C=N\Nc1ccccc1`, the growth was 72.8% with EKVX NSCLC; 44.9% in the assay on SN12C renal; 15.5% in the assay with UO-31 renal; 110% in the assay on TK-10 renal; 27.2% in the assay on ACHN renal; 10.8% in the assay on CAKI-1 renal. Moreover, the growth with A498 renal is 82.5%; in the assay with CCRF-CEM leukemia, 17.8%; in the assay with MOLT-4 leukemia, 35.3%.

For `COC(=O)[C@]1(C(C)C)N[C@H](c2cn(-c3ccccc3)nc2-c2ccccc2)[C@@H]2C(=O)N(c3ccc(Cl)cc3)C(=O)[C@@H]21`, the growth in the assay on EKVX NSCLC is 102%; in the assay on SN12C renal, 97.3%; in the assay on UO-31 renal it was 59.5%; with TK-10 renal, 113%; in the assay on ACHN renal it was 93.9%; with CAKI-1 renal it was 77.5%. In the assay with A498 renal, the growth is 107%.

Regarding `COc1ccc(-c2cc(C(=O)Nc3nc4cc(C)c(C)cc4s3)nc3cc(-c4ccccc4)nn23)cc1OC`, the growth with EKVX NSCLC was 107%; with SN12C renal, 107%; in the assay with UO-31 renal, 103%; in the assay with TK-10 renal, 125%; in the assay on ACHN renal, 106%; in the assay on CAKI-1 renal it was 91.3%. Further, the figures for the growth with A498 renal and in the assay with CCRF-CEM leukemia were 129% and 84.2%, respectively.

On to `CCOC(=O)C(Cc1ccccc1)(C(=O)OCC)C(Br)C(=O)c1ccccc1` (stereo unspecified), for which the growth is 88.8% in the assay on EKVX NSCLC; 88.7% in the assay on SN12C renal; 37.6% in the assay on UO-31 renal; 69.2% in the assay with TK-10 renal; 44.3% with ACHN renal; 52% with CAKI-1 renal. Also, the growth with A498 renal was 82.4%.
